# From PubChem BioAssay (NCATS)
# Values without a mark were called inactive. The rule behind the calls is not given here.
# System: HIV-1 nucleocapsid protein NCp7 (binding to TG oligonucleotide)
# Assay: HIV Nucleocapsid (AID 346);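 note: potency is for inhibitors that block NC binding and lower polarization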
# Settings: HIV-1 NC / fluorescein-TGTGTGTG probe, fluorescence polarization
# In short: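 NCp7 100 nM + fluorescein TG4xF 10 nM; Hepes pH 7.5/250mM NaCl/1uM ZnCl2/0.004% PEG 20000; 1 hr RT; FP, 45 s exposure; oligo-only wells as negative control.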
# Potency is the fitted concentration of half-maximal effect.
row,Compound,Potency [µM]
1,CCNc1ncc2nc(-c3cc(F)cc(F)c3)c(=O)n(Cc3ccc(F)cc3)c2n1,> 4
2,COCC(=O)N1CCC2(CC1)CN(C(=O)Nc1ccccc1)C2,> 20
3,COc1ccccc1-c1cncnc1Nc1ccc(F)cc1,> 20
4,N#Cc1cccc(NC(=O)N2CC[C@@]3(CCCNC3)C2)c1,> 20
5,O=C(c1cccc(F)c1)N1CCC2(CCN(Cc3nccs3)CC2)CC1,> 20
6,COc1ccc(NC(=O)N2CC3(CCN(C(=O)c4cccc(F)c4)CC3)C2)cc1,> 20
7,CN(Cc1ccco1)c1cc(-c2cccnc2)ncn1,> 20
8,CS(=O)(=O)Nc1cccc(-c2cc(Nc3ccccc3)ncn2)c1,> 20
9,CN(C)c1ncc2nc(-c3cc(F)cc(F)c3)c(=O)n(C[C@H]3CCCO3)c2n1,> 20
10,CS(=O)(=O)N1CCC2(CCCN(Cc3cc(C(F)(F)F)cc(C(F)(F)F)c3)C2)CC1,> 20
11,CC(=O)N1CCC2(CC1)CN(Cc1ccccc1)C2,> 20
12,CN(Cc1ccco1)c1ccnc(-c2ccoc2)n1,> 20
13,COCCn1c(=O)c(-c2cn(C)c3ccccc23)nc2cnc(Oc3ccc(OC)cc3)nc21,> 20
14,COc1ncc2nc(-c3cccs3)c(=O)n(CCc3ccccc3)c2n1,> 20
15,CC(C)CN1CC[C@@]2(CCCN(C(=O)c3cc(C(F)(F)F)cc(C(F)(F)F)c3)C2)C1,> 20
16,COc1ccccc1CN1CC[C@@]2(CCCN(C(=O)c3cc(C(F)(F)F)cc(C(F)(F)F)c3)C2)C1,> 20
17,N#Cc1cccc(-c2nccc(NCc3ccccc3)n2)c1,> 20
18,COc1ccc(C(=O)N2CCC[C@@]3(CCN(c4ccccc4)C3)C2)cc1,> 20
19,Cc1noc(C)c1-c1nccc(N2CCOCC2)n1,> 20
20,COc1ccc(NC(=O)N2CCC3(CC2)CCN(S(C)(=O)=O)CC3)cc1,> 20

row,Compound,Potency [µM]
1,COc1ccccc1CNc1ncnc2ccc(-c3cccc(C#N)c3)cc12,> 20
2,Cc1cccc(CNc2ncncc2-c2ccc(C(=O)N(C)C)cc2)c1,> 20
3,c1cncc(-c2cc(NCc3cccs3)ncn2)c1,> 20
4,COc1ncc2nc(-c3ccc(Cl)cc3)c(=O)n(CCc3ccccc3)c2n1,> 20
5,COc1ccccc1-c1ccc2ncnc(NCCNC(C)=O)c2c1,> 20
6,COc1ccc(-n2c(=O)c(-c3ccc(Cl)cc3)nc3cnc(N4CCOCC4)nc32)cc1,> 20
7,CCNc1ncc2nc(C)c(=O)n(Cc3cccc(OC)c3)c2n1,> 20
8,N#CCCn1c(=O)c(CCc2ccccc2)nc2cnc(Oc3cccc(Cl)c3)nc21,> 20
9,Cc1nc2cnc(Nc3ccccc3)nc2n(CCc2ccccc2)c1=O,> 20
10,COc1cccc(-c2nc(N(C)Cc3ccco3)c3ccccc3n2)c1,> 20
11,CN(C)c1ncc2ncc(=O)n(Cc3cccs3)c2n1,> 20
12,CNc1ncnc2ccc(-c3ccccc3C#N)cc12,> 20
13,CC(=O)NCCNc1ncncc1-c1ccc(N(C)C)cc1,> 20
14,CS(=O)(=O)Nc1cccc(-c2nc(NCc3cccnc3)c3ccccc3n2)c1,> 20
15,COc1ccccc1CNc1ccnc(-c2cccc(C#N)c2)n1,> 20
16,COC(=O)N1CCC2(CCCN(c3ccccn3)C2)CC1,> 20
17,O=S(=O)(c1ccccc1)N1CCC2(CC1)CN(C(c1ccccc1)c1ccccc1)C2,> 20
18,O=C(c1cccc(F)c1)N1CCC2(CCCN(Cc3cc(C(F)(F)F)cc(C(F)(F)F)c3)C2)CC1,> 20
19,COCCn1c(=O)c(CCc2ccccc2)nc2cnc(Oc3ccccc3)nc21,> 20
20,N#CCCn1c(=O)c(-c2ccccc2)nc2cnc(N3CCNCC3)nc21,> 20
